In the library only some 3.2% were active in any assay of this set; here they are far more common.
GLP1R inv ag = qHTS of GLP-1 Receptor Inverse Agonists (Inhibition Mode); HEK293 GLP-1R CRE-luciferase, luminescence, 24 h; GLP-1R form is constitutively active; AID 624417, 2012; Glucagon-like peptide 1 receptor (Homo sapiens), P43220; 410,000 tested, 1.6% active; Potency, µM (series often up to 38.3 µM), inactives show at the top dose activity change, negative = inhibition, most hits filed as inhibitors; also: % is scaled to controls: 0 for no effect and ±100 for the full control effect; nearly all actives have a fitted effect of over 55% in size
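Seeding at 200 cells/uL, 12 h culture, 24 hr compound treatment, then luciferase reagent and a luminescence read; cells are HEK293 stably expressing a constitutively active GLP-1R plus cAMP-responsive luciferase.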
GLP-1R agonist = qHTS of GLP-1 Receptor Agonists. Glucagon-like peptide 1 receptor (Homo sapiens), P43220. HEK293 GLP-1R CRE-luciferase, luminescence, 4-6 h; cells express a hypersensitive GLP-1R form. Potency, µM (doses to about 45.6 µM), without a hit: top-dose activation, usual class: activators. 380,000 tested, 0.007% active; also: % of control where 0% means no effect
ClpP mod = qHTS Assay for Activators of ClpP. ATP-dependent Clp protease proteolytic subunit (Bacillus subtilis (strain 168)), P80244. purified B. subtilis ClpP, FRET peptide cleavage, 20 min. Potency, µM (top dose mostly 57.5 µM), for the others: at the highest dose activity change, negative = active. 340,000 tested, 1.9% active; active = well fitted falling curve with a large enough effect; inconclusive = small, poorly fitted or top-dose-only effect; inactive = no such curve, though single readings can be large or run the other way; also: the source files actives as falling curves though it sought activators and does not explain the sign; nearly all actives have a fitted effect of over 65% in size
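Buffer: 100 mM Tris/HCl pH8, 100 mM KCl, 0.05% low protease BSA, 2.5% glycerol, 0.01% Tween-20. ClpP 10 microg/mL final; 20 min RT; delta FRET normalized to ADEP and DMSO controls.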
GLP1R cytotox = qHTS of GLP-1 Receptor Inverse Agonists: Cytotox Screen. 410,000 tested, 0.13% active. Potency, µM (titrated, usually from 38.3 µM), without a hit: top-dose activity change, negative = inhibition, most hits filed as inhibitors. HEK293 cAMP-luciferase reporter cells, luminescence, 24 h;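 also: loss of luciferase light is scored as toxicity; % is scaled to controls: 0 for no effect and ±100 for the full control effect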
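1536-well qHTS counterscreen of the MLSMR; 200 cells/uL, 12 h pre-incubation, 23 nL cpd, 24 h at 37 deg C 5% CO2, luciferase detection reagent, 12 min RT, luminescence. Inhibition = undesired.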
* hit, by the source's call; i = inactive; u = inconclusive; x = no result given; [ ] = dose if it differs, or a comment. Unless noted, calls follow the shape of the dose curve; as a rule, active = well fitted curve in the direction sought with a large enough effect; inconclusive = small, poorly fitted or top-dose-only effect, or another doubt; inactive = no such curve, though single readings can be large; an effect the other way counts as inactive or inconclusive. Potency is read from the fitted curve at half-maximal effect.

SMILES | GLP1R inv ag | GLP-1R agonist | ClpP mod | GLP1R cytotox
Cc1nnc(N2CCC(C(=O)NCCc3ccccc3Cl)CC2)c2nn(-c3ccccc3)c(C)c12 | 1% | x | 4% | -4%
O=C(c1cnn2ccccc12)N(Cc1ccco1)C1CCCC1 | 3.5µM* | 18% | -22% | u
COc1ccc(CN(C)[C@H]2C[C@H]3c4[nH]c5ccccc5c4CCN3C[C@H]2[C@H](C)O)cc1 | u | 0% | -17% | -10%
CCN(C(=O)CSc1nc(-c2ccc(C(C)C)cc2)no1)c1ccccc1 | 11µM* | x | -5% | 3%
Cc1cc(NC(=O)NC(=O)c2ccccc2NC(=O)CN)ccc1Oc1ncc(Br)cn1 | u | 0% | 18µM* | u
COc1ccc(N(Cc2cc3cc(C)ccc3[nH]c2=O)C(C)=O)cc1 | 0% | -2% | -27% | 1%
COc1ccc(NC(=O)CSCC(=O)N(C)Cc2ccc(Cl)c(Cl)c2)cc1 | 10µM* | 21% | 0% | -5%
CCCOc1ccc(C(=O)Nc2cc(-c3nc4ccccc4[nH]3)ccc2C)cc1 | 7.1µM* | x | -13% | -6%
Cc1cc(C)c(OCC(=O)N(Cc2ccc(N(C)C)cc2)Cc2ccco2)c(C)c1 | u | x | -4% | -6%
CCOC(=O)C1CCN(C(=O)c2c(C)nn(-c3ccc(F)cc3)c2-n2cccc2)CC1 | 8% | 15% | -1% | -10%
O=c1nc2c(-c3ccc(F)cc3Cl)n[nH]n2c2ccccc12 | 45% | x | 5% | 1%
CC(=O)N(O)c1ccc(/C=C2\C=Cc3ccccc32)cc1 | x | x | 1% | x
COc1ccc(Br)cc1C(=O)Nc1cccc(NC(=O)c2ccco2)c1 | u | 1% | -7% | u
CCCCCC(=O)N1C[C@H](O)[C@@H](n2cc(-c3ccc(F)cc3)nn2)C[C@@H]1c1ccc(OC)cc1 | 11µM* | 5% | 2% | -24%
COc1ccc(CNC(C)C2COc3ccccc3O2)c(OC)c1 (centres undefined) | u | 21% | 28µM* | -13%
COc1cccc2sc(Nc3nnc(-c4ccc(F)cc4)o3)nc12 | u | -1% | 4% | u
c1ccc(-c2cc3ccccc3nc2N2CCCC2)cc1 | 2.5µM* | -1% | 28µM* | 6%
O=C(Nc1cccc2cccnc12)c1csc(COCCO)n1 | 16% | 15% | -3% | -3%
CCOc1ccc(NC(=O)CN(C)C(=O)CCNC(=O)c2ccc(Br)cc2)cc1OCC | 14% | 0% | 1% | 14%
Cc1ccc(-n2c(=O)c3c(C)c(C(=O)N(C)C)sc3n(CC(=O)C(C)(C)C)c2=O)cc1C | 1% | x | 1% | -2%
COc1ccc(CNC(=O)N2CCc3nc(Nc4cc(OC)c(OC)c(OC)c4)ncc3C2)cc1 | -13% | 1% | -3% | -15%
CCOc1ccc(CNC(=O)c2ccc3c(c2)nc2n3CCOC2)cc1OC | 34% | x | -2% | 13%
CC(C)(C)c1ccc(S(=O)(=O)NCC(=O)Nc2ccc(-c3nc4ccccc4s3)cc2)cc1 | u | 8% | 5µM* | u
CCOC(=O)Cc1ccc(NC(=O)N2CCSc3ccccc32)cc1 | -4% | x | -4% | 1%
O=c1c(-c2nnc(SCc3ccc(Cl)cc3Cl)o2)cccn1Cc1ccccc1 | -23% | 5% | 3.2µM* | -3%
SMILES | GLP1R inv ag | GLP-1R agonist | ClpP mod | GLP1R cytotox
COc1ccc(Cl)cc1NC(=O)CSc1c2c(nc3ccccc13)CCC2 | u | x | 1% | -2%
COc1ccc(S(=O)(=O)N2CCN(Cc3ccccc3OC)CC2)cc1 | -25% | 14% | 1% | 6%
O=C(Cn1nc(Cl)nc1Cl)c1cc2ccccc2oc1=O | 23% | 0% | 28µM* | 11%
CC(O)CNCCCCOc1ccc(OCc2ccccc2)cc1 (centres undefined) | 14µM* | -1% | -1% | -9%
CCOc1ccccc1NC(=O)Cn1cnc2sc(C)c(S(=O)(=O)N3CCC(C)CC3)c2c1=O | -4% | x | -1% | -3%
COc1ccc2c(c1)NC(C)(C)C=C2C | 11% | 7% | x | -19%
CCN(CC)S(=O)(=O)c1ccc2c(c1)N(CC(=O)Nc1cccc(C(C)=O)c1)C(=O)CO2 | -8% | x | 0% | 0%
COc1cccc(N2C(C(C)=O)=NN(c3ccccc3)C2c2ccc(N3CCOCC3)cc2)c1 (centres undefined) | -18% | -6% | 2% | 2%
O=C(N/N=C/c1ccco1)C1CC1(c1ccccc1)c1ccccc1 (centres undefined) | 10µM* | -19% | -2% | -3%
COC(=O)c1c(NC(=O)CSc2nnc3ccccn23)sc2c1CCC2 | 21% | 10% | 28µM* | -4%
O=C(CN1C(=O)COc2ccc(S(=O)(=O)N3CCCCCC3)cc21)N1CCN(c2cccc(Cl)c2)CC1 | u | -1% | -1% | -7%
O=C(Nc1ccc(Cl)cc1)c1cc2nc(-c3ccco3)cc(C(F)(F)F)n2n1 | 6% | -1% | 14µM* | 84%
O=S(=O)(NCCc1csc2nc(-c3ccccc3)nn12)c1cc(F)ccc1F | 12% | x | 3% | -11%
CC(CNC(=O)Cn1c(-c2cccs2)cc2ccccc21)c1ccccc1 (centres undefined) | u | x | 16µM* | 12%
CCN(CC)CCNC(=O)c1c2c(nc3ccccc13)C(=O)N(C1CCCCC1)C2 | -11% | x | 28µM* | 5%
CCOC(=O)c1ccc(-n2c(N)c(C(=O)OC)c3nc4ccccc4nc32)cc1 | 3% | x | 2.8µM* | 45%
Cc1ccc(OCC(=O)Nc2cc3nn(-c4ccccc4)nc3cc2C)cc1 | 37% | x | -10% | -1%
CCOC(=O)c1c(NC(=O)C(NCCN(C)C)c2ccccc2)sc2c1CCCC2 (centres undefined) | u | 20% | x | 4µM*
CCOC(=O)c1cc2c(=O)n3ccccc3nc2n(CCCOC)c1=NC(C)=O | 77% | 9% | 35µM* | i
Cc1c(OCC(=O)OC(C)(C)C)ccc2c3c(c(=O)oc12)CCC3 | -12% | 6% | 28µM* | 11%
CNC(=S)N/N=C(\C)c1ccc2c(c1)OCO2 | 10µM* | 2% | -3% | u
CCOC(=O)C1CCN(C(=O)CCS(=O)(=O)c2ccc3c(c2)CCN3C(=O)CC)CC1 | -4% | 5% | 20µM* | 6%
COCCN(C(=O)COC(=O)c1cccnc1Cl)c1c(N)n(Cc2ccccc2)c(=O)[nH]c1=O | 6% | 4% | 1% | -8%
Cc1ccc(OCCC(=O)NCCc2ccc(S(N)(=O)=O)cc2)cc1 | -2% | -3% | 13µM* | -15%

Assay outcomes from PubChem.
